Reference: PubChem BioAssay AID876 (University of Pittsburgh Molecular Library Screening Center, 2007)
The list shows a part of the results. Unmarked numbers belong to inactive results. No rule for the calls is given here.

Assay: redox cycling hydrogen peroxide generation, dose response, artefact control for Plk1 PBD inhibitor project, biochemical (AID 876)
Settings: redox cycling H2O2 generation, DTT, counter-screen

SMILES | EC50 [µM]
CC1(C)CC(=O)C=C(NCc2ccncc2)C1 | > 50
Oc1ccc2ccc3cccc[n+]3c2c1 | > 50
CCOC(=O)c1cc2n(c1N)-c1ccccc1C2=O | > 50
COc1ccc(Nc2oc(-c3ccccc3Cl)nc2C#N)cc1 | > 50
O=C(NCCc1ccccc1)/C(=C\c1ccc([N+](=O)[O-])cc1)NC(=O)c1ccccc1 | > 50
